# PMC7862700, “An all-to-all approach to the identification of sequence-specific readers for epigenetic DNA modifications on cytosine”
# Key:
# Test in all cases: DAPPL (digital affinity profiling via proximity ligation, sequencing); 10 mM Tris-HCl pH 7.5, 50 mM NaCl, 1 mM DTT, 4% glycerol, room temperature, 30 min; GST-TFs on glutathione beads, 16-mer random dsDNA library, 0.1% formaldehyde crosslink after washing; high values mean tight binding
# FEV = target: T1, FEV (Homo sapiens, UniProt Q99581 1-238); conditions: protein: recombinant; tags: N-terminal GST; dsDNA, one strand shown
# T1 sequence: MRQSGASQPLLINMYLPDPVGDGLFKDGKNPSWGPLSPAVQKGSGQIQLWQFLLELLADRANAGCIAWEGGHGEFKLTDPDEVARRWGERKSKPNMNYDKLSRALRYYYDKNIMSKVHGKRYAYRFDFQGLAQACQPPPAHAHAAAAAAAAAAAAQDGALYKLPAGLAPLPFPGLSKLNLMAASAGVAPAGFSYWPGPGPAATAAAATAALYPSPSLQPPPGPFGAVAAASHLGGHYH
# Summary of the method: (§1)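 GST fusions of human transcription factors were expressed in yeast and captured with glutathione beads. Once given DNA barcodes and pooled alongside a tag-only sample, they were incubated for 30 min at room temperature with 200 nmole of a random double-stranded 16-mer DNA library in Tris/NaCl/DTT/glycerol buffer, then washed, crosslinked (0.1% formaldehyde), proximity-ligated, PCR-amplified and sequenced on an Illumina NextSeq500. The binding signal of each hexamer is its read frequency for a factor divided by its frequency for the tag-only sample.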
# ETV5 = ETV5 (Homo sapiens, UniProt P41161 1-510); conditions: protein: recombinant; tags: N-terminal GST; dsDNA, one strand shown
# Summary of the method: as §1
# HSF1 = HSF1 (Homo sapiens, UniProt Q00613 1-529); conditions: protein: recombinant; tags: N-terminal GST; chain copies: 3; dsDNA, one strand shown
# Summary of the method: as §1
# SPIC = target: T2, SPIC (Homo sapiens, UniProt Q8N5J4 1-248); conditions: protein: recombinant; tags: N-terminal GST; dsDNA, one strand shown
# T2 sequence: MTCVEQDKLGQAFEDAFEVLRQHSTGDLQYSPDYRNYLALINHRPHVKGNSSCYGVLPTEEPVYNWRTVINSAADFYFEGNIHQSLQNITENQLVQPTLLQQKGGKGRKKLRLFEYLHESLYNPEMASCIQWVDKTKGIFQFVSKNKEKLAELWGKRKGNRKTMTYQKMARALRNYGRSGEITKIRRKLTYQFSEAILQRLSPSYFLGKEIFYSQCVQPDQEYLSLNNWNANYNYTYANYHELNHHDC
# Summary of the method: as §1
# ELF4 = ELF4 (Homo sapiens, UniProt Q99607 1-663); conditions: protein: recombinant; tags: N-terminal GST; dsDNA, one strand shown
# Summary of the method: as §1
# ELK4 = target: T3, ELK4 (Homo sapiens, UniProt P28324-2 1-405); conditions: protein: recombinant; tags: N-terminal GST; dsDNA, one strand shown
# T3 sequence: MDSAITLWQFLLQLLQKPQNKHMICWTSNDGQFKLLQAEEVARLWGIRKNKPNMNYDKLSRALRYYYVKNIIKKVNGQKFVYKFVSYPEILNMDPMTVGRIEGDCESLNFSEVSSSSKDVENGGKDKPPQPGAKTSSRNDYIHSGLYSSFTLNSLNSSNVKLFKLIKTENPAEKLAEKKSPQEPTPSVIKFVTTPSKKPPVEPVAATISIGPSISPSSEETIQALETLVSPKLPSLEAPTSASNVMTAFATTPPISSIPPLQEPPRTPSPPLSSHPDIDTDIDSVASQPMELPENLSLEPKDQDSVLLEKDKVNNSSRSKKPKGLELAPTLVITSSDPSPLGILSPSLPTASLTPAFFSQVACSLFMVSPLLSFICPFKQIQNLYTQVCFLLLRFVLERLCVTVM
# Summary of the method: as §1
# ETV2 = target: T4, ETV2 (Homo sapiens, UniProt O00321 1-342); conditions: protein: recombinant; tags: N-terminal GST; dsDNA, one strand shown
# T4 sequence: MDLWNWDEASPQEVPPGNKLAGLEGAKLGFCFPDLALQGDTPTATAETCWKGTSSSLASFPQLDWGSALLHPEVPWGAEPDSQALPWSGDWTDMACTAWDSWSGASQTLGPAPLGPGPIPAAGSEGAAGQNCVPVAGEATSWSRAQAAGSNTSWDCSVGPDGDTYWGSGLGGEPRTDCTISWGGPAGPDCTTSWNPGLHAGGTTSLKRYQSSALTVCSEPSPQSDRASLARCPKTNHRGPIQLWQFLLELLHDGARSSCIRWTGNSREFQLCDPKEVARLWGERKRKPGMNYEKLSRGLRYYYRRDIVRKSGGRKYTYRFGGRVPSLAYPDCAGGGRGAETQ
# Summary of the method: as §1
# ELF3 = target: T5, ELF3 (Homo sapiens, UniProt P78545 1-371); conditions: protein: recombinant; tags: N-terminal GST; dsDNA, one strand shown
# T5 sequence: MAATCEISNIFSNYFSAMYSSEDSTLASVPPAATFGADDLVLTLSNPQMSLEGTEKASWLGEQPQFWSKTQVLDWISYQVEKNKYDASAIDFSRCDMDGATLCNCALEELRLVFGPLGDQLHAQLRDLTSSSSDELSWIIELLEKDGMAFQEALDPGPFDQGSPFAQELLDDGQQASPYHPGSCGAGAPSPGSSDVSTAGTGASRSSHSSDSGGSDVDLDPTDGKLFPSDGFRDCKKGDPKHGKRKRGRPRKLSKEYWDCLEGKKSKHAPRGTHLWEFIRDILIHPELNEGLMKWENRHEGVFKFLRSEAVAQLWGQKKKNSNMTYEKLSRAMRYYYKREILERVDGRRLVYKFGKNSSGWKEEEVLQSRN
# Summary of the method: as §1
# CRX = CRX (Homo sapiens, UniProt O43186 1-299); conditions: protein: recombinant; tags: N-terminal GST; dsDNA, one strand shown
# Summary of the method: as §1
# ETV1 = ETV1 (Homo sapiens, UniProt P50549 1-477); conditions: protein: recombinant; tags: N-terminal GST; dsDNA, one strand shown
# Summary of the method: as §1
# Chain of ETV5 (P41161 whole entry): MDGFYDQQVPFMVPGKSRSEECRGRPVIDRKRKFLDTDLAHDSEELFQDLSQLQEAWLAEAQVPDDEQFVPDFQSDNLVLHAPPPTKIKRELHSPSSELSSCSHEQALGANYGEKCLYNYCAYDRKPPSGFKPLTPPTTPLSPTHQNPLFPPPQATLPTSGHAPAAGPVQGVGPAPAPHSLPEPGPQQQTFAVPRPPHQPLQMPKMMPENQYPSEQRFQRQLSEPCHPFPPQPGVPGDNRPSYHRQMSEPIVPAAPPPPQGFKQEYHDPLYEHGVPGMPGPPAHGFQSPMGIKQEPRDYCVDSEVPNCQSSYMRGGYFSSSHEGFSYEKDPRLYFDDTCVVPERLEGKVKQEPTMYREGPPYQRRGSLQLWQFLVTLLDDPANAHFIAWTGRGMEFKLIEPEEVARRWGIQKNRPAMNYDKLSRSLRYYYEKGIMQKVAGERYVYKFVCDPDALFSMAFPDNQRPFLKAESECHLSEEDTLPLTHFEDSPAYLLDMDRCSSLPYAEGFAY
# Chain of ETV1 (P50549 whole entry): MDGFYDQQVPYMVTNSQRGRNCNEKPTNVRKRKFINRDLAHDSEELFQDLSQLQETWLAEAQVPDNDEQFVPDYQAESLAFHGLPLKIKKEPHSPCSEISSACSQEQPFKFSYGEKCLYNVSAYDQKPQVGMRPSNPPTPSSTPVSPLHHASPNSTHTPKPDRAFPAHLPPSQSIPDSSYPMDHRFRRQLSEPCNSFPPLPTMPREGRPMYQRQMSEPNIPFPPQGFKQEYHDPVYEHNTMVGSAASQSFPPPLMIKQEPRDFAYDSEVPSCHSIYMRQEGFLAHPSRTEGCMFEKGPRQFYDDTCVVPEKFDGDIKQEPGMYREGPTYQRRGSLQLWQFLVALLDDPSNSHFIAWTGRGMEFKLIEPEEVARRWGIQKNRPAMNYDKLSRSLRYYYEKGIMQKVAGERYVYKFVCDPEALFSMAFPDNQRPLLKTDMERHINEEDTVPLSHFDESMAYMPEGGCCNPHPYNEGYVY
# Chain of ELF4 (Q99607 whole entry): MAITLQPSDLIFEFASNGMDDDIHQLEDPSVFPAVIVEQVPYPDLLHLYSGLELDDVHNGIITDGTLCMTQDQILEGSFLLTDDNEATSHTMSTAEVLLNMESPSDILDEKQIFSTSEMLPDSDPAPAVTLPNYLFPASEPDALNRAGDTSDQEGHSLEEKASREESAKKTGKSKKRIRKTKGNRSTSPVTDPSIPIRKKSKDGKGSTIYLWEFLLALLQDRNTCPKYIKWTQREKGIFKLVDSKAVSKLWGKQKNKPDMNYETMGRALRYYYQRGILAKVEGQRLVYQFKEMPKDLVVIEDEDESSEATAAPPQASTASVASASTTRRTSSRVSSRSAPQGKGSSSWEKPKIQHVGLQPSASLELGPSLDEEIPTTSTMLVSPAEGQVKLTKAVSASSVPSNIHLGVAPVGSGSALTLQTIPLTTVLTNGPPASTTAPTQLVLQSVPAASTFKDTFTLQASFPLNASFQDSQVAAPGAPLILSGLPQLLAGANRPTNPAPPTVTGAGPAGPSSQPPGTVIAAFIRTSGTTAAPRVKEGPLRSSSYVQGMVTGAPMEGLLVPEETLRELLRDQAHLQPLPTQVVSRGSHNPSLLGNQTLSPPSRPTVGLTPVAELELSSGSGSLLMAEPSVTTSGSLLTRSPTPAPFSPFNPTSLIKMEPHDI
# Chain of CRX (O43186 whole entry): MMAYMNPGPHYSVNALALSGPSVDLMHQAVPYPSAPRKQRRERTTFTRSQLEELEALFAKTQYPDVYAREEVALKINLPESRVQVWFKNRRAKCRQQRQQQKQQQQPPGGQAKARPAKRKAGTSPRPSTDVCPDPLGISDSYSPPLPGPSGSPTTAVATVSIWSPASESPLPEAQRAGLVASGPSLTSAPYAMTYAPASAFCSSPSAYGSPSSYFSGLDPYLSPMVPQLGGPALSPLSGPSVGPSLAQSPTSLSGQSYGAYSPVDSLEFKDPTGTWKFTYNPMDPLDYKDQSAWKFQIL
# Chain of HSF1 (Q00613 whole entry): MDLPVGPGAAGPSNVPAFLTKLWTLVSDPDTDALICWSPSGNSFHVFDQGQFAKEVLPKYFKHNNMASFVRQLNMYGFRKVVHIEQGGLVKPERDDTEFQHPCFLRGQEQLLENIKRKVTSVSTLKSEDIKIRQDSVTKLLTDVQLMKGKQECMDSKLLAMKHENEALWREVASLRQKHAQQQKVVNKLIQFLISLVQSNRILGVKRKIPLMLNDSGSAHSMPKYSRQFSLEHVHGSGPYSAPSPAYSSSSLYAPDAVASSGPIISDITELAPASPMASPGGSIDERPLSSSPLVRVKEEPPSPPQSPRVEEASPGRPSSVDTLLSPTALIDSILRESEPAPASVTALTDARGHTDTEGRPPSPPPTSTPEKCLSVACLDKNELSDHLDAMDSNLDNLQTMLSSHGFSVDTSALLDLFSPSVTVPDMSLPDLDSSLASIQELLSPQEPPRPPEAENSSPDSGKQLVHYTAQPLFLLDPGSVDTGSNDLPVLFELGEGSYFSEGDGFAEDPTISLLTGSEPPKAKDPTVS
sequence,measurement,setting,value
TATTTG,binding signal,FEV,"1.39 fold enrichment (6-mer frequency, TF over GST control)"
same,binding signal,ETV5,"1.47 fold enrichment (6-mer frequency, TF over GST control)"
same,binding signal,HSF1,"1.43 fold enrichment (6-mer frequency, TF over GST control)"
same,binding signal,SPIC,"1.25 fold enrichment (6-mer frequency, TF over GST control)"
same,binding signal,ELF4,"1.3 fold enrichment (6-mer frequency, TF over GST control)"
same,binding signal,ELK4,"1.26 fold enrichment (6-mer frequency, TF over GST control)"
same,binding signal,ETV2,"1.27 fold enrichment (6-mer frequency, TF over GST control)"
same,binding signal,ELF3,"1.45 fold enrichment (6-mer frequency, TF over GST control)"
same,binding signal,CRX,"1.71 fold enrichment (6-mer frequency, TF over GST control)"
same,binding signal,ETV1,"1.4 fold enrichment (6-mer frequency, TF over GST control)"
